Experimental data published in PubChem BioAssay AID463173 (ICCB-Longwood Screening Facility, Harvard Medical School, 2010).
Out of some 52,000 compounds screened, about 4,300 (8.3%) were called active. Only a selection was taken, and actives are over-represented in it overall. Unmarked numbers belong to inactive results. Rule as the data show it: active = survival mostly below about 52% (no sharp cut-off); inactive = mostly above about 56%.

What follows are compounds tested on DeltatarO mutant (assay: growth inhibition of S. aureus wild type versus tarO mutant, primary screen, teichoic acid synthesis inhibitors, RN4220, OD600 (AID 463173)). Conditions: OD600, 18 h, hits give low values, screened at 18.75 µg/mL (by protocol).
Compound `Cc1ccccc1CSc1cn(CC(=O)N2CCCC2)c2ccccc12` has a survival of 58%. `Cc1cc(C)cc(NS(=O)(=O)c2ccc3[nH]cc(C(=O)N(C)Cc4ccccc4)c(=O)c3c2)c1` gave a survival of 102%. `ON(Cn1nnc2ccccc21)Cn1nnc2ccccc21` showed a survival of 102%. Compound `O=C(CCSCc1ccc(Cl)cc1)NCc1ccc(F)cc1Cl` has a survival of 88%. `COC(=O)c1cc2sc(C)cc2n1CC(=O)Nc1ccc(C)c(C)c1` was tested, and the survival was 64%. With `CCOC(=O)c1ccc(NC(=O)c2cc(=O)c3ccc(C)c(C)c3o2)cc1` the survival was 45% (active). With `CCCCn1c(NCc2cc(Br)ccc2O)nc2ccccc21` the survival was 42% (active). `CC(=O)Nc1ccc(NC(=O)CSc2nc3ccccc3nc2N2CCC(C)CC2)cc1` gave a survival of 75%. Compound `CCc1cc(C(=O)OC)c(NC(=O)CC2SC(=NC)N(C)C2=O)s1` (stereo not given) has a survival of 106%. Compound `Oc1ccc(-c2nnc(SCc3ccc(Cl)cc3)o2)cc1` has a survival of 89%. In the case of `Cc1ccc(-c2nnc(Nc3ccc(C(N)=O)cc3)c3ccccc23)cc1S(=O)(=O)N1CCCCC1`, the survival is reported as 128%. For `CCC(C)NC(=O)CSc1nc2c(sc3ccccc32)c(=O)n1CCc1ccc(OC)c(OC)c1` (stereo not given), the survival was 66%. `Cn1c2ccccc2c2c(C(=O)N3CCN(c4ccc(F)cc4)CC3)cn(C3CCCCC3)c(=O)c21` was tested, and the survival was 132%. `O=C(Cn1cccc1C(=O)c1ccccc1)NCc1ccc(Cl)cc1` was tested, and the survival was 98%. `O=c1c2c3c(sc2nnn1CCCCOc1ccc(Cl)cc1)CCCC3` gave a survival of 108%. Compound `CCOc1ccc(N(CC)C(=O)c2nn(-c3ccc(OC)cc3)c(=O)c3c2c2ccccc2n3C)cc1` has a survival of 82%. With `Cc1ccc2sc(N(Cc3cccnc3)C(=O)CCS(=O)(=O)c3ccccc3)nc2c1C` the survival was 6% (active). With `COc1cccc(CNC(=O)CSc2c3c(nc4ccc(Cl)cc24)CCCC3)c1OC` the survival was 62%. With `Cc1n[nH]c(C)c1S(=O)(=O)N(CC(=O)Nc1ccc(C(F)(F)F)cc1)c1ccc(C(C)C)cc1` the survival was 46% (active). `Cc1ccc(CNC(=O)C2CCC(CNS(=O)(=O)c3ccc4c(c3)CCCC(=O)N4)CC2)cc1` (stereo not given) gave a survival of 79%. Work on `O=C(NCCC1=CCCCC1)c1ccc2c(c1)ncn2-c1cccc(Cl)c1` yielded a survival of 98%. `CCOC(=O)c1cc2c(=O)n3ccccc3nc2n(Cc2ccco2)c1=NC(=O)c1ccc(Br)cc1` showed a survival of 55%. Work on `COc1ccc(-n2c(C)nc3c(cnn3-c3ccc(F)cc3)c2=O)cc1` yielded a survival of 73%. With `Cc1ccccc1COC(=O)c1ccc(-c2nnn(Cc3ccccc3F)n2)cc1` the survival was 54%. For `Cc1ccc(-n2ncc3c(NCCCN(C)C)ncnc32)cc1Cl`, the survival was 95%. With `Cc1ccc(C)c(NC(=O)Cn2c(SCC(=O)NCc3ccccc3)nc3ccccc32)c1` the survival was 101%. Compound `CCOc1ccc(-n2c(=O)c3c(C)c(C)sc3n(CC(=O)NCCc3ccccc3)c2=O)cc1` has a survival of 84%. `C=CCc1cccc2cc(-c3nc4ccc(C(=O)O)cc4[nH]3)c(=O)oc12` was tested, and the survival was 92%. With `COc1ccc(CCNC(=O)CCc2c(C)nc3cc(-c4ccc(Cl)cc4)nn3c2C)c(OC)c1` the survival was 108%. With `Cc1ccc(NC(=O)c2nnn(Cc3cccc(C(F)(F)F)c3)c2N)c(C)c1` the survival was 86%. `CCc1ccc(NC(=O)CCn2nc(C)c(S(=O)(=O)N3CCCCC3)c2C)cc1` was tested, and the survival was 128%. In the case of `Cc1ccc(S(=O)Cc2ccc(C(=O)NC3CCCCCC3)o2)cc1` (stereo not given), the survival is reported as 121%. `COc1ccc(NC(=O)C2CCN(c3ccc(Sc4ccc(C)cc4)nn3)CC2)cc1` was tested, and the survival was 74%. For `COc1ccc(OC)c(NC(=O)Cn2c(=O)n(Cc3nc(C)no3)c(=O)c3ccccc32)c1`, the survival was 90%. `CCOc1ccc(-c2nonc2NC(=O)c2ccccc2C)cc1` showed a survival of 107%. `COCCCNc1nc2c(-c3ccccc3)nnn2c2ccccc12` showed a survival of 78%. `C=CCn1c(SC)nc2c1c(=O)[nH]c(=O)n2C` showed a survival of 94%. For `c1ccc2c(c1)[nH]c1nc(NN=C3CCC(=NNc4nnc5c(n4)[nH]c4ccccc45)CC3)nnc12`, the survival was 93%. For `O=S(=O)(N1CCCCC1)N1CCN(c2ccc(F)cc2)CC1`, the survival was 65% (active). In the case of `Cc1ccc(S(=O)(=O)c2nc(-c3ccc(Cl)cc3)oc2N2CCCCCC2)cc1`, the survival is reported as 36% (active). `Cc1cc(N2CCCCC2)nc2ccc(NC(=O)/C=C/c3ccc(OC(C)C)cc3)cc12` was tested, and the survival was 50%. For `N#CC(=C1CCN(Cc2ccccc2)CC1)c1ccccc1`, the survival was 85%. Work on `CCCOc1ccccc1C(=O)N1CCC(c2nc3ccccc3s2)CC1` yielded a survival of 63%. `Cc1cccc(CNC(=O)c2ccc(C)c(-n3c(C)nc4cccnc43)c2)c1` was tested, and the survival was 67%. For `CC(Nc1ccc(-c2nc(-c3ccccn3)no2)cc1[N+](=O)[O-])c1ccccc1` (stereo not given), the survival was 19% (active). In the case of `Cc1cc(Nc2ccc(Cl)cc2)n2cnnc2n1`, the survival is reported as 65%. For `COc1cc(C(=O)Nc2sc(C(=O)N3CCOCC3)c(C)c2C#N)cc(OC)c1OC`, the survival was 84%. With `Cc1c(Cl)cccc1-c1ccc(CNc2ccc3[nH]c(=O)[nH]c3c2)o1` the survival was 51%. For `Cc1ccc(-c2cc(C(F)(F)F)n3nc(C(=O)Nc4sc5c(c4C#N)CCC(C)C5)cc3n2)cc1` (stereo not given), the survival was 95%. In the case of `COc1ccc(C2C=C(c3ccccc3)Nc3nc(NC(=O)c4ccc(C)cc4)nn32)cc1` (stereo not given), the survival is reported as 44% (active). `COC(=O)c1c(NC(=O)COc2c(C)ccc(C)c2C)sc2c1CCC(C)C2` (stereo not given) was tested, and the survival was 22% (active). With `Cc1ccc2c(c1)sc1nc(=O)n(-c3ccc(Cl)cc3)c(=O)n12` the survival was 59%. In the case of `Cc1ccccc1CNC(=O)Nc1ccc2c(c1)N(C)C(=O)c1ccccc1S2`, the survival is reported as 63% (active). With `O=S(=O)(NCCc1ccc(Cl)cc1)c1ccc(N2CCCCS2(=O)=O)cc1` the survival was 93%. `COc1ccc(C(=O)Nc2cccc(-c3nc4cccnc4s3)c2C)c(OC)c1` was tested, and the survival was 103%. `CCOC(=O)C1CCN(C(c2ccc(C)cc2)c2c(O)cc(C)n(CCOC)c2=O)CC1` (stereo not given) was tested, and the survival was 76%. `CCN1c2ccccc2-c2nc(SCC(=O)Nc3ccc(C)c(Cl)c3)ncc2S1(=O)=O` was tested, and the survival was 25% (active). In the case of `O=C(Cn1nc(-c2ccc(Cl)cc2)c2ccccc2c1=O)Nc1cccc(C(F)(F)F)c1`, the survival is reported as 34% (active). `CCOc1ccc(C(=O)Nc2cc(-c3nc4ccccc4o3)ccc2C)cc1Cl` showed a survival of 51%. Work on `CCCSc1nnc2c(n1)OC(c1ccc(Br)s1)Nc1ccccc1-2` (stereo not given) yielded a survival of 53%. Compound `O=C(CSc1nnnn1C1CCCC1)NCc1cccs1` has a survival of 103%. With `Cc1cc(C)cc(NC(=O)Cn2nnc(C(=O)Nc3cc(C)cc(C)c3)c2N)c1` the survival was 74%. With `COc1ccc(-c2oc3ncn4nc(-c5ccccc5O)nc4c3c2-c2ccc(OC)cc2)cc1` the survival was 62%. In the case of `Cc1c(C)n(Cc2ccccc2)c2ccc(C(=O)NCCc3ccccc3Cl)cc12`, the survival is reported as 84%. With `COc1cccc(-n2c(=O)c3c(C)c(C(=O)N(C)C)sc3n(Cc3cccc(C)c3)c2=O)c1` the survival was 37% (active).
